The structures appear in SMILES notation. Values joined by “and” are separate entries in the source; they are usually repeats but may differ in a detail not shown here. Equal values may be shown once. In all, about 290,000 compounds went through this assay and about 27,000 (9.3%) were called active. No stated cut-off is given here; in the data, active means inhibition mostly above about 28% (no sharp cut-off); inactive means mostly below about 43%. Many of the other results were omitted from the sample, so actives are more common in it than they were.

The test can be described thus: A qHTS for Small Molecule Inhibitors of Shiga Toxin. Further: 0% is about no effect. To be noted: Vero cells, Shiga toxin protein synthesis inhibition reporter; at 38.7 µM, active compounds read high.
Turning to `COc1cc(/C=C2\SC(=O)NC2=O)ccc1OCc1ccc(Cl)nc1`, the inhibition is -5.05% (inactive).
For `Cc1ccc(Nc2nc(-c3sc(NC(=O)c4ccccc4)nc3C)cs2)cc1` the value was 16.8% (inactive); for `COc1ccc(/C=N/S(=O)(=O)c2ccccc2)cc1OC`, -10.1% (inactive).
On to `O=C(CN1C(=O)S/C(=C\c2ccccc2F)C1=O)NCCCn1ccnc1`, for which the inhibition was 1.8% (inactive).
The figure for `Cc1onc(-c2ccccc2)c1C(=O)N1CCN(S(=O)(=O)c2ccccc2C(F)(F)F)CC1` is 61.7% (inactive); for `CC(=O)Nc1ccc(S(=O)(=O)N2N=NC3C2C2CC4C3(CN(C(=O)OC(C)(C)C)S4(=O)=O)O2)cc1` (configuration not stated) it is 19.4% (inactive).
With `CCN1/C(=C/C(=S)Nc2ccccc2)Sc2ccccc21`, the inhibition was 62.5% (active).
For `CCN1CCN(c2sc(S(C)(=O)=O)nc2S(=O)(=O)c2ccc(Cl)cc2)CC1` the value was -2.05% (inactive); for `CC(=O)Nc1cccc([N+](=O)[O-])c1`, 17.7% (inactive); for `COc1ccc(NC(=O)c2cc(-c3cc(OC)c(OC)c(OC)c3)nc3ccccc23)c(OC)c1`, 15.1% (inactive).
The figure for `CC(C)C[C@H](NC(=O)N1CC(=O)Nc2ccccc21)C(=O)N[C@H](Cc1ccccc1)C(=O)O` is -3.7% (inactive); for `CCOC(=O)c1ccc(NC(=S)N2CCCC2)cc1` it is 8.67% (inactive); for `COc1cccc(NC(=S)N(Cc2ccc(C)cc2)Cc2ccccn2)c1` it is -9.99% (inactive).
For `CCC(=O)c1c[nH]c(C(=O)NCC2CCCO2)c1` (configuration not stated) the value was -5.73% (inactive); for `Nn1c(SCc2ccccc2)nnc1C1CCCCC1`, 101% (active); for `Cc1ccc(CNC(=O)Cn2cnc(S(=O)(=O)N3CCCCC3)c2)o1`, 0.422% (inactive).
In the case of `O=C(NCc1ccco1)/C(=C/c1ccco1)NC(=O)c1ccccc1`, the inhibition was -2.21% (inactive).
For `O=C(CNC(=O)c1cccnc1)N/N=C/c1cc(Br)c(O)c(Br)c1` the value was -3.98% (inactive).
The figure for `CCOc1ccccc1NC(=O)NC1CCCCCCC1` is -4.06% (inactive).
The figure for `COc1ccccc1C(=O)CSc1cccc[n+]1[O-]` is -1.48% (inactive); for `Cc1ccc(CC(=O)Nc2cccc(C#N)c2)cc1` it is 25.6% (inactive).
Regarding `O=C(CCN1C(=O)[C@@H]2Cc3ccccc3CN2C1=O)NCc1ccccc1`, the inhibition is -1.35% (inactive).
Consider `COc1ccc(C(=O)NC2CC(C)(C)Cc3c2cnn3-c2ccccc2)c(OC)c1` (configuration not stated), for which the inhibition is -3.27% (inactive).
For `COCCc1nn2c(=O)cc(COC(=O)c3cc(OC)c(OC)c(OC)c3)nc2s1` the value was -8.18% (inactive); for `COc1cc(-c2noc(C3CCCN(S(=O)(=O)c4cccc(Cl)c4)C3)n2)cc(OC)c1OC` (configuration not stated), -8.14% (inactive); for `Cc1ccc(OCCCn2c(=O)oc3ccccc32)cc1`, 52.4% (active).
For `Cc1c(NC(=O)CCCOc2ccccc2)cccc1[N+](=O)[O-]` the value was 10.4% (inactive); for `CC1=CC2=NC(=O)/C(=C/c3coc4ccccc4c3=O)C(=N)N2O1`, 11.7% (inactive); for `CNC(=S)N/N=C1\C2CN3CCN(C2)CC1(c1ccccc1)C3`, 14% (inactive).
As for `COC(=O)c1ccccc1N=Nc1c(C)[nH][nH]c1=O`, the inhibition is 1.81% (inactive).
In the case of `O=C(N/N=C\C1CC=CCC1)c1ccc(Br)o1` (configuration not stated), the inhibition was 67.4% (active).
For `O=C1c2ccccc2S(=O)(=O)N1Cc1c(F)cccc1Cl` the value was -12.9% (inactive); for `Cc1ccc(C)c(NC(=O)c2ccc(OC(=O)c3ccco3)cc2)c1`, 32.9% (inactive).
The figure for `Cc1nonc1NC(=O)c1oc2ccccc2c1C` is 85.7% (active).
For `CCOC(=O)C1=C(C)NC(=S)NC1c1cccs1` (configuration not stated) the value was -11.1% (inactive).
Regarding `Clc1ccccc1SCc1nc2ccccc2[nH]1`, the inhibition was 79.4% (active).
For `CCn1c(CC(=O)Nc2ccccc2C)nnc1SCC(=O)NC1=NCCS1` the value was 2.84% (inactive); for `Cc1ccc(N/N=C2\COC(C)(C)CC2=O)cc1`, 101% (active).
For `Cn1c(SCC(=O)N2CCCC2)nnc1-c1ccc2c(c1)OCO2` the value was 38.6% (inactive); for `O=C(Oc1ccc(Br)cc1)c1cccnc1`, 22.6% (inactive).
The figure for `CC1CCN(c2oc(-c3ccccc3F)nc2C#N)CC1` is 69.1% (active).
`CC(C)C(=O)N1CC(=O)Nc2ccc(F)cc2C1c1ccc(F)cc1` (configuration not stated): the inhibition is -3.75% (inactive).
For `N#Cc1c(NC(=O)C2CC(Cl)=CCC2C(=O)O)sc2c1CCCCC2` (configuration not stated) the value was 18.3% (inactive).
For `CCc1ccc(OC(C)C(=O)Nc2ccc(S(=O)(=O)Nc3cc(C)on3)cc2)cc1` (configuration not stated), the inhibition is -9.78% (inactive).
For the molecule `O=C(CCC(=O)OCc1ccc(Cl)cc1)Nc1ccccc1`, the inhibition is -15.7% (inactive).
For the molecule `COc1cccc(NC(=O)N2CCC(NC(=O)C(Cc3cccc(C)c3)NC(C)=O)CC2)c1` (configuration not stated), the inhibition is 1.56% (inactive).
For `CCCCCC1CC(COc2ccccc2)OC1=O` (configuration not stated) the value was -10.6% (inactive).
For `COc1ccc(C(=O)n2nc(C)c(Br)c2C)cc1OC` the value was 1.86% (inactive); for `CCOc1ccc2c(c1)c(=O)c(S(=O)(=O)c1ccc(C)cc1)cn2CC`, -4.36% (inactive); for `COc1ccc2oc(=N)c(C(=O)Nc3ccc(Br)cc3)cc2c1`, 14.3% (inactive).
For `CCOc1cccc(-c2nnc(SCC(=O)NC3CC3)n2C)c1`, the inhibition was 27% (inactive).
On to `CN(C(=O)CN1C(=O)S/C(=C\c2ccccc2F)C1=O)C1CCS(=O)(=O)C1` (configuration not stated), for which the inhibition is -0.834% (inactive).
For `Cc1ccc(Cc2nc(-c3cccc(C)c3)no2)cc1` the value was 48.1% (active); for `COC(=O)C1=C(C)N(c2ccc(Br)cc2)C(=O)/C1=C\c1ccco1`, 14.6% (inactive); for `C/C(=N/NC(=O)c1ccc(NC(=O)c2ccc(F)cc2)cc1)c1ccccc1`, 30% (inactive).
The figure for `Oc1ccc(Cl)cc1C1C=C(c2ccc3c(c2)OCO3)NC(c2ccc(F)c(Br)c2)N1` (configuration not stated) is 93.1% (active); for `O=C(Cc1ccccc1)Nc1cccc(C(=O)N/N=C/c2ccco2)c1` it is 23.9% (inactive).
On to `CCOc1ccc(NC(=O)C2CCN(C(=O)N3CCOc4ccccc43)CC2)cc1`, for which the inhibition is 7.11% (inactive).
For `COc1ccc(CN2CCNC(=O)C2CC(=O)NCc2cn[nH]c2-c2ccccc2)c(F)c1` (configuration not stated) the value was -2.54% (inactive); for `CC(=O)C1C(c2ccc(Cl)cc2)NC(=O)NC1(O)C(F)(F)F` (configuration not stated), -1.27% (inactive).
`C=C(C)CSc1nnc(-c2ccc(C)cc2)n1N`: the inhibition was 130% (active).
For `COc1cccc(NC(C)=[N+](C)CCNS(=O)(=O)c2ccc(Cl)cc2)c1` the value was 119% (active); for `ONC(=Nc1ccccc1)c1ccccc1Cl`, -18.8% (inactive); for `CN1CCN(c2ccc(NC(=O)c3ccc4c(c3)[nH]c(=O)n4Cc3ccc(F)cc3)cc2)CC1`, -1.72% (inactive).
On to `COc1ccc(C2C3=C(OC(C)=O)c4ccccc4C3=Nc3c2c(=O)n(C)c(=O)n3C)cc1` (configuration not stated), for which the inhibition is -4.21% (inactive) and -6.55% (inactive).
The figure for `Cc1ccc(NS(=O)(=O)c2cc3c(cc2C)NC(=O)CO3)cc1` is -3.52% (inactive); for `COc1cccc(NCCC(=O)c2cccc([N+](=O)[O-])c2)c1` it is 67.3% (active); for `CCn1c2ccccc2c2cc(NC(=O)COC(=O)c3ccccc3Br)ccc21` it is -4.15% (inactive).
The figure for `CC(=O)C1=C(O)C(=O)N(c2ccc(Br)cc2)C1c1ccc([N+](=O)[O-])cc1` (configuration not stated) is -5.69% (inactive); for `CC(OC(=O)c1ccc2ccccc2n1)C(=O)c1ccccc1` (configuration not stated) it is 86.7% (active); for `COC(=O)c1c(NC(C)=O)sc(C(=O)Nc2ccccc2OC)c1C` it is -23.1% (inactive).
For `Cc1ccc(C(C(=O)NC2CCCC2)N(Cc2ccco2)C(=O)CCC(=O)Nc2ccccn2)cc1` (configuration not stated) the value was -14.7% (inactive).
On to `O=C(N/N=C/c1cccc(O)c1)c1cc2c(ccc3ccccc32)o1`, for which the inhibition is 6% (inactive).
For `Cc1ccc(S(=O)(=O)c2c[nH]c3ccc(Cl)cc3c2=O)cc1` the value was -4.43% (inactive); for `O=[N+]([O-])c1ccccc1/C=C/CN1CCC(O)CC1`, -7.66% (inactive).
For `COc1cccc2sc(NNC(=O)c3nc4ccccc4s3)nc12`, the inhibition was 19.2% (inactive).
In the case of `O=C(Nc1cnccn1)c1cccnc1`, the inhibition is 11% (inactive).
For `Cc1cccc(N2CCN(S(=O)(=O)c3ccc(-c4cc(C)no4)s3)CC2C)c1` (configuration not stated) the value was -9.9% (inactive); for `COc1ccccc1S(=O)(=O)c1c(C)cc(C)[nH]c1=O`, -2.84% (inactive); for `Cc1ccc(SC(=O)COc2ccc(C)c(C)c2)cc1`, -26.3% (inactive).
Consider `O=C(Nc1cccc(-c2nnc(-c3ccccc3)o2)c1)C1CCCO1` (configuration not stated), for which the inhibition was 85% (active).
For `CCOc1ccccc1N1C(=O)CC(Sc2nccc(C)n2)C1=O` (configuration not stated) the value was 10.8% (inactive).
Regarding `O=[N+]([O-])c1ccc(N2CCN(c3ccc(F)cc3)CC2)cn1`, the inhibition is 20.3% (inactive).
The figure for `O=C(NCC1CCCO1)c1cc(-c2ccccc2)nc2ccccc12` (configuration not stated) is 15% (inactive); for `C=CCSc1nc2ccccc2[nH]1` it is 14.5% (inactive); for `COc1ccc(OC)c(C(=O)NC(CC(N)=O)c2ccc(N3CCC(N4CCCCC4)CC3)c([N+](=O)[O-])c2)c1` (configuration not stated) it is -6.13% (inactive).
For `Cc1nc(N2CCOCC2)c2c(C)c(C(=O)Nc3ccc(C(F)(F)F)cc3)sc2n1` the value was -15.2% (inactive); for `CC(=O)Oc1cccc(N2C(=O)CC(Nc3ccc(N4CCOCC4)cc3)C2=O)c1` (configuration not stated), 58.2% (active); for `O=C(CN1C(=O)c2cccnc2Oc2ccc(Cl)cc21)Nc1ccc(F)cc1`, -1.35% (inactive).
For `Cc1ccc(C)c(OCCC(=O)OCC(=O)N2CCN(c3ccccc3)CC2)c1` the value was -5.02% (inactive); for `COc1ccc(C)cc1NC(=O)CN(C)S(=O)(=O)c1ccc2c(c1)n(C)c(=O)c(=O)n2C`, 3.45% (inactive); for `COc1cc(CNCc2ccc(OC)c3ccccc23)cc(OC)c1OC`, -2.52% (inactive).

Values taken from PubChem BioAssay AID2315 (National Center for Advancing Translational Sciences (NCATS), 2010).
